Here are results for 108 sequences from PubChem BioAssay AID1508600 (Functional Genomics Laboratory (NCATS/FGL), 2020).

Out of some 53,000 sequences screened, about 3,700 (7%) were called active. Shown is part of a subset that was picked to be rich in actives. A number with no mark means an inactive call.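 The calls were made as follows: active = gene knockdowns whose robust z-score for IL-1 alpha signal is at least 2 or at most -2, so actives lie on both sides; inactive = the rest.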

This experiment in a line: Components of the Cytosolic LPS Sensing Pathway: Gene Identification via Genome-wide siRNA Screen.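 Also: robust z of the log signal after scaling to non-targeting control siRNA wells of the plate.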 The note with it: RAW264.7 macrophages, IL-1a HTRF, actives lie on both sides, screened at 100 nM (by protocol), cells primed 5 h with Pam3CSK4 first. In a few lines:
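Mouse macrophage line RAW264.7 is transfected with siRNA (100 nM final), grown 48h, primed with TLR ligand Pam3CSK4 5 h and given intracellular LipidA 24 h. IL-1a in supernatant is read by HTRF and viability by luminescence.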
Turning to GGCCCUGUUAGUGCUAUACTT against Amh, the z-score was -1.15.
For GCUUAUCAUCUCCAGACAGTT against Svop the value was -0.144; for GCAUCCUUCUGAGUUGAUGTT against Tollip, -1.02.
The result for GGUGAAGAUAAGUAUCUGCTT against Mug2 reads -0.0586.
For GGCUCCACACGAUUGUUAGTT against Gne the value was -0.0134; for GGAUGAAGAACCACUCAAATT against Ankzf1, -1.06; for GGAUACAGUUUCUGAAAUCTT against Mlxipl, 2.6 (active).
Take GGACUAUAGAUCCUAAGUCTT against Kcnab2: the z-score is -0.246.
The result for GGACAGUGUGUUUUCUUGUTT against Ankle1 reads 0.551; that for GGAAUGAGGGUAAUGAAUATT against Plin3, -1.74.
With CCUAGUGAAUCCUCUCGUATT against Eqtn, the z-score was 0.178.
For GGAACGUGAAUCUACAGCATT against Tex43 the value was -2.73 (active).
The result for GGUUCCACUAAUCUUUUUATT against Mark3 reads 0.696; that for GGUAUCAUCUAUAGAGACUTT against Prkch, -0.265; that for CCACGAUAUUCCAGGUCUGTT against AF067063, -1.54.
The result for GGUUCCCUUUUUCAUCUAATT against 4632433K11Rik reads 3.08 (active); that for GCACAACGGUUCGUUGUUATT against 4933427E11Rik, -1.17; that for CCCUGCUUGAAUCUCUUCGTT against Tyk2, -0.191.
Take GGUACCACCAUGCUAUGGUTT against Krtap19-9b: the z-score is 0.646.
The result for GCUGAUGCUCCAUUGAAUGTT against Prr27 reads 0.228; that for GGAUCGAAUCUUUACCUAUTT against Col9a1, 0.932; that for GCGUGGACGAAUGGAAACATT against Mapk13, -0.942.
The result for GGAUAUGCCUCCCUUGAUGTT against Gstt3 reads -2.4 (active); that for CCAUCCAGCUUUCAUUAAATT against Nckap1l, 0.508.
The result for GGAAUUUCACUAACCUUAGTT against Tert reads 1.55.
For GCCUGAAUAUUGCUAUCACTT against Gpr107, the z-score was 2.35 (active).
For CCAGGAAUCUAGAUAAUAGTT against BC031181 the value was -1.05; for GCAACUUUAUAGCAGAAUCTT against Apbb3, -0.874.
For GGGUGAUUGAUCACUACUUTT against Olfr279 the value was 0.784.
The result for GGACGAGCUGUAUUUGAAUTT against Gsk3a reads -0.663; that for GGUUCACCUGGAUUCUGCATT against Clasrp, -2.1 (active).
Turning to GCCAAGACCAUUCAGCCUUTT against Zfp579, the z-score is -0.394.
The result for GGUAACUGUUACACAAAUCTT against Tmem161b reads -0.291.
CCAAUGUUGGCAUUAUGUUTT against Fah: the z-score is -0.354.
The result for CCAUACAGAUCGCACCCUGTT against Txndc15 reads -2.15 (active); that for GGAAAAAUUCGAGGGACUGTT against Rcan2, 1.12.
With GGUGACUUCGGAGAAAAGGTT against Sncaip, the z-score was 0.257.
The result for CCUAUGUCCACCACAAAUGTT against Ifi209 reads -0.14; that for GGUGACAAUAAAUUUGGAUTT against Tmem143, 1.09; that for CCCGUUCAAGCAAUUACAUTT against G2e3, -1.05.
With GGAUGCAGAAGAUUUUGUGTT against Ptprcap, the z-score is -0.704.
As for GGCCAGAGCAUUUUCUUCATT against Pif1, the z-score was 0.72.
For GGUAGUGGAGCUGAAUGUUTT against Kctd8 the value was 0.113; for GGGAAUUUUGAAAAGGCUGTT against Nphp3, 2.12 (active); for GGAGUAUGAUUCAGAAAUGTT against Scn11a, -0.607.
The result for UAGUGAGCAAGGAAUUGGATT against Gm20815 reads -0.238; that for GGGCUGAUGCUUAAACAAATT against Vmn1r72, -2.19 (active); that for CCACUUCAUGAUUGAGUGCTT against Phf8-ps, -0.836.
The result for GGAUCAAGGAGCAAGUGGUTT against B4galnt1 reads -1.7.
Regarding GCCAGAAGACUGUAUACCATT against Rp9, the z-score is -0.0396.
The result for CCUCUCCAGUGUCGACAUUTT against Olfr51 reads 0.347.
For GGAGGUAACAACAACAGAATT against BC028528 the value was 0.7; for GCAUCCUCUCACUCUCAAUTT against Grin2a, 2.37 (active); for GCUUCAACAUGCUUUGUUUTT against A430010J10Rik, -0.555.
The result for GCUAACAUUGUAAAUGCACTT against Dmrta1 reads 0.467; that for GGUAGAUCAUGGCCAUCCUTT against Ntf5, 2.04 (active); that for GCCCUGAGACCACGAUAUUTT against AF067063, 1.48.
In the case of CGGAACUCUGCCACAAGUUTT against Zfp36, the z-score was 1.27.
The result for GGUGUACAACUCCUAUAGGTT against P2ry13 reads 0.24; that for GCAUCAUUGUCAAUCAUAUTT against Olfr578, -2.25 (active).
Take GGUGAUCCAGCUUUCUUGGTT against Tiaf2: the z-score was -0.351.
The result for GGUCUACGACCGAUGUUCUTT against 9530003J23Rik reads 0.729; that for GCACCUAAUGAUCACAGUGTT against Nrip3, 0.393.
Turning to GGGCUAAUGAGAUAGGUUUTT against Slc19a2, the z-score was 2.18 (active).
As to GCAACCGCGUCACAUUGAATT against Bicc1, the z-score is 0.655.
Take GGCUUCAAGCUAUUCAUGATT against Dgkb: the z-score was 0.126.
The result for GAGACAGAUAGGCAGAAAATT against Olfr478 reads -1.02; that for CGAGUAUUUUGAAAUCCUGTT against Cdcp3, 0.406.
Consider GGCCAAGAAGACAAGAAAATT against Ddx54, for which the z-score is 0.502.
The result for GGCUAUUGAGCUCUUUGUCTT against Qpctl reads -0.661; that for GCUUGCCUGACCUGAAACATT against Apool, -2.38 (active).
For CCUAUUUGUAGGUGAUGUUTT against B3gnt7 the value was -0.445; for GGCUGAGAUCUAGCUUACATT against H3c15, -3.21 (active).
For GGUUCACAUGUACAUUAAATT against Cracd the value was -0.156.
On to GCUUACUUCCAAGGUCUACTT against Ptch2, for which the z-score is 0.905.
Take GCAAGAAGGGACACAGUUUTT against Plk1: the z-score is 0.276.
Take GGAUGUACUUUGUUAAGGCTT against Tert: the z-score is 2.78 (active).
On to GCUAAAAGGUAAGUACUUCTT against Lncpint, for which the z-score was 0.981.
For GGAAAACCUUGGACAGGAGTT against Olfr876 the value was -0.267.
For GCCGUCUUUACAUUCCUGATT against Olfr605 the value was 0.8; for GGCAAACCAGGAAAAGGUCTT against Abhd2, -2.33 (active); for CGACCUUAAGCUAAGCAGUTT against Aff3, 1.18.
Take GGUCAAAACAAAAGGAGGGTT against Ncf4: the z-score is 0.498.
On to GCGAUCAGCAAGCUAAGCCTT against Mettl2, for which the z-score was 0.117.
Take GGAAGUCAGACAGAUUUAATT against Prss33: the z-score was 2.69 (active).
For GGAAGCUGUGCUGAAUGGUTT against Atp5l, the z-score is 0.387.
The result for GGUUGGUUCUUACUUGAAATT against Mindy3 reads 0.613; that for GGCUUCCUACCUAAGGCUUTT against Bora, -0.924.
For GGAAUUUGUGGAGAAACUATT against Gabbr1 the value was -0.232.
The result for GCAUGUUUACGUUCCUGACTT against Slc2a12 reads -0.0386; that for ACUGUAUGAAGAGGAAACATT against Krt87, -2.14 (active); that for GGUUUUUGGGAAUUGGCUUTT against Sfxn5, -0.0222.
For GGUAGCUGAAGAAGACUUCTT against Reg2, the z-score was -0.591.
The result for GCAUAUGGAUAAGAUUGUUTT against Efr3a reads -0.363.
The result for CGGAUUGUAAAGAACUGCATT against Sfrp1 reads -0.0934.
The result for GGGAAGCUUUACUUUUUAATT against Mapk4 reads 2.05 (active); that for GGACUGUGAGGCCUAUGAATT against Cd72, -0.1.
Regarding GGGUGUUAGAAAUCAUUAUTT against Dgkd, the z-score is 1.19.
In the case of GGAUCUUCUACACAGUAAATT against Ppp2r3d, the z-score was -0.0431.
For GGUCUUCCAGAACAAUUACTT against Prtn3 the value was 0.439.
The result for GGUAAAGUUGCUUAAUUAGTT against Msl3l2 reads 0.944; that for GGCCUUCUAUACUACAGACTT against Hdac1, -1.23.
For GGAGUUCAGCAACCUGUUGTT against Tmem97 the value was -2.08 (active); for GGUCUAUCGCUUGCUUUUUTT against Abca2, 1.67.
As for GAGUGAGAAAGCCAGAGACTT against Acaa1a, the z-score is 0.188.
As for GCAUCGUUAUGCGCCUCACTT against Neurog2, the z-score was 0.297.
The result for GGUGUCUCUGAUGAAUCACTT against Syt15 reads 1.21.
Turning to GCUACUUCAUGGAAUCUUCTT against Mrgprb8, the z-score is -0.668.
